Each structure is given as a SMILES string. Where “and” joins values, the source holds several entries; their conditions need not be identical. Identical values can stand only once. A number with no mark means an inactive call. Inconclusive results are not listed. Calls of active or inactive are those of the source. Unless noted, calls follow the shape of the dose curve; as a rule, active = well fitted curve in the direction sought with a large enough effect; inconclusive = small, poorly fitted or top-dose-only effect, or another doubt; inactive = no such curve, though single readings can be large; an effect the other way counts as inactive or inconclusive.

Experiment [1] can be described thus: Cellular Toxicity (caspase-3) HUV-EC-C (AID 656).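 Also: 0% = DMSO basal and 100% = 100 µM tamoxifen.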 The procedure, abridged:
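HUV-EC-C cells (1000/well) in complete medium, compound-treated 16 h at 37 °C; caspase-3/7 activity read by Caspase-Glo 3/7 luminescence. Normalized to DMSO (basal) and 100 uM tamoxifen (100%); AC50 from Hill-equation concentration-response fits.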

Experiment [2] is described as follows: Cellular Toxicity (caspase-3) SHSY5Y (AID 657). Summed up: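 SH-SY5Y human neuroblastoma cells, 1500/well, exposed to compound for 16 hours at 37 °C in complete medium. Caspase-3/7 activity read by Caspase-Glo luminescence after 1 hr at room temperature, normalized to DMSO and 10 uM staurosporine; AC50 from Hill fit.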
The nature of experiment [3]: Cellular Toxicity (caspase-3) SK-N-SH (AID 661).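 Also: 0% = DMSO basal and 100% = 10 µM staurosporine.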 Summed up:
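Cells were seeded and incubated 5 hr at 37 °C, dosed with compound over a concentration range for 16 hr, then given Caspase-Glo 3/7 reagent for 1 hr at room temperature before luminescence reading.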

A short description of experiment [4]: Cellular Toxicity (caspase-3) H-4-II-E (AID 663).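 Also: cells exposed to compound for 16 hr before readout; 0% = DMSO basal and 100% = 100 µM tamoxifen.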 The conditions noted are these: Potency: caspase-3 activation. Summed up:
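Caspase 3/7 activation measured in H-4-II-E cells in complete culture medium after 16 hr treatment at 37 °C, using luciferase-coupled substrate readout; AC50 values come from Hill-equation fits of normalized concentration-response data.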

The nature of experiment [5]: Cell Viability - LYMP1-002 - Assay at 16 hr (AID 948).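 Also: 0% = DMSO alone and full effect = 92 µM tetraoctylammonium bromide.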 Summed up:
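LYMP1-002 human lymphoblastoid cells, 2500/well, were treated with compounds for 16 hr at 37 C in complete medium. Viability was read as intracellular ATP by CellTiter-Glo luminescence, and AC50 was derived from a Hill fit to concentration-response data.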

The nature of experiment [6]: MultiTox-Fluor Cytotoxicity Assay - LYMP1-002 - Dead Cells (AID 960). Also: nearly all actives have a fitted effect of over 60% in size. Also: potency is read from the fitted curve at half-maximal effect. The procedure, abridged: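 Cells were plated, rested 5 hr, then treated with compound dilution series for 16 hr at 37 C. After adding substrate reagent and 60 min at room temperature, dead-cell protease fluorescence gave concentration-response curves fitted by the Hill equation.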
A short description of experiment [7]: Cell Viability - LYMP1-003 - Assay at 24 hr (AID 963).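 Also: plate controls were DMSO only for no effect and tetraoctylammonium bromide positive control for full effect.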 Summed up:
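Cytotoxicity is scored as a concentration-dependent fall in ATP-linked luciferase signal in human lymphoblastoid LYMP1-003 cells treated 24 hr at 37 C in complete culture medium.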

Experiment [8] in a line: Cell Viability - LYMP1-003 - Assay at 40 hr (AID 964). Also: series mostly up to about 92 µM; % is scaled to controls: 0 for no effect and ±100 for the full control effect; nearly all actives have a fitted effect of over 60% in size. Summed up: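 Luminescent ATP signal (CellTiter-Glo) served as the viability read-out after 40 hr compound treatment of human lymphoblastoid LYMP1-003 cells at 37 C. Decreases in ATP were fitted with the Hill equation to give AC50.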
A short description of experiment [9]: Cell Viability - LYMP2-009 (AID 968). Also: nearly all actives have a fitted effect of over 55% in size. Also: potency is read from the fitted curve at half-maximal effect.
The nature of experiment [10]: Cell Viability - LYMP2-011 (AID 969).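 Also: 0% = DMSO only and full inhibition = 92 µM tetraoctylammonium bromide; nearly all actives have a fitted effect of over 60% in size.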 The procedure, abridged: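 In this qHTS cytotoxicity format, compounds are tested across concentrations on human lymphoblastoid cells in complete medium for 24 hours at 37 C. Viability is taken as cellular ATP measured by luciferase luminescence.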
Experiment [11] is described as follows: Cell Viability - LYMP2-013 (AID 970). Also: nearly all actives have a fitted effect of over 55% in size. Also: potency is read from the fitted curve at half-maximal effect. The procedure, abridged:
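Cytotoxicity is scored as a concentration-dependent drop in intracellular ATP in human lymphoblastoid cells after 24 hr compound exposure at 37 C. ATP is quantified by luciferase luminescence, and AC50 values come from Hill-equation modeling.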

Experiment [12] can be described thus: Cell Viability - LYMP2-017 (AID 972). Also: nearly all actives have a fitted effect of over 55% in size. Also: potency is read from the fitted curve at half-maximal effect. Summed up:
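Cytotoxicity is scored as a concentration-dependent drop in cellular ATP in a human lymphoblastoid line after 24 hr treatment at 37 C. Values are AC50s from Hill-equation modelling.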

The nature of experiment [13]: Cell Viability - LYMP2-023 (AID 975). Also: nearly all actives have a fitted effect of over 55% in size. Also: potency is read from the fitted curve at half-maximal effect. Summed up: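 Steps: seed 2500 human lymphoblastoid cells per well, incubate 5 hr at 37 C, add compound for 24 hr at 37 C, add CellTiter-Glo, hold 30 min at room temperature, read luminescence. AC50 derived by Hill modelling.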
Experiment [14] is described as follows: Cell Viability - LYMP2-002 (AID 977).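 Also: series mostly up to about 92 µM; compound exposure lasted 24 h at 37 °C; plate controls were DMSO only for no effect and 92 µM tetraoctylammonium bromide for full effect.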 The procedure, abridged:
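In this qHTS viability screen, 2500 human lymphoblastoid cells per well receive compound for 24 hr at 37 C, and luciferase-based ATP luminescence gives the viability signal. Tetraoctylammonium bromide serves as positive control.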

The nature of experiment [15]: Cell Viability - LYMP2-012 (AID 982). Also: potency is read from the fitted curve at half-maximal effect.
In experiment [16] the target is Retinoic acid receptor RXR-alpha (Homo sapiens) (UniProt P19793). Put plainly: qHTS assay for small molecule agonists of retinoid X receptor alpha signaling (AID 588544; calls by dose curve;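 also: 0% = DMSO basal wells and 100% = reference agonist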).
For experiment [17] the target is unchanged. Put plainly: qHTS assay for small molecule antagonists of retinoid X receptor alpha signaling (AID 588546; active = well fitted inhibition curve with a large enough effect in the signal ratio, with a control signal flat, not every such curve was filed as active; the % refers to the signal ratio;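 also: cells stimulated with 9-cis-retinoic acid as agonist; % is scaled to controls: 0 for no effect and ±100 for the full control effect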). The following applies: HEK293T RXRa-UAS-bla, beta-lactamase ratio, antagonist mode. The procedure, abridged: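 Beta-lactamase reporter inhibition, read as CCF4 fluorescence ratio (ex 405, em 460/530 nm) after 2 h at RT. HEK293T UAS-bla cells, 2500/well, were stimulated with 9-cis-RA at 500 or 100 nM final alongside test compound for 18 h at 37 C.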
For orientation: Quantitative high-throughput screening tests each substance at several concentrations.

The nature of experiment [18]: qHTS assay for small molecule activators of the p53 signaling pathway (AID 651743; active = well fitted activation curve with a large enough effect in the signal ratio, not every such curve was filed as active; the % refers to the signal ratio; also: series mostly up to about 92 µM; % of control where 0% means no effect). The following applies: HCT-116 p53RE-bla, beta-lactamase FRET ratio, 16 h; activation: hits give high values. The procedure, abridged:
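Agonist-mode quantitative HTS in HCT-116 cells carrying a p53-response-element beta-lactamase reporter; 16 h compound treatment at 37 C, then FRET substrate loading for 2 h at room temperature and fluorescence read.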

Experiment [19] in a line: qHTS assay for small molecule agonists of the antioxidant response element (ARE) signaling pathway measured by Nrf2-dependant transcriptional activity - cell viability counter screen (AID 720653; active = well fitted curve in the direction sought with a large enough effect in the repeat runs; an effect the other way counts as inactive or inconclusive; also: % is scaled to controls: 0 for no effect and ±100 for the full control effect). The conditions noted are these: ARE-bla HepG2 viability, CellTiter-Glo ATP luminescence, 16 h; hits give low values. The procedure, abridged: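 ARE-bla HepG2 cells (2,000/well) rested 5 hrs at 37C/5% CO2, then exposed to compounds in DMSO for 16 hrs. Viability was read in the same wells as intracellular ATP by luminescence, 30 min at room temperature after reagent addition.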

Experiment [20] is described as follows: Cell Viability - LYMP2-003 (AID 965).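 Also: cells exposed to compounds for 24 h before reading; nearly all actives have a fitted effect of over 50% in size.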 Also: potency is read from the fitted curve at half-maximal effect. The procedure, abridged: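 Human lymphoblastoid LYMP2-003 cells, 2500/well, exposed to compounds for 24 h at 37 C in complete medium. Viability read as intracellular ATP by CellTiter-Glo luminescence; AC50 from Hill-equation fits of qHTS concentration-response data.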

Chain of Retinoic acid receptor RXR-alpha (Homo sapiens) (P19793 whole entry, looked up): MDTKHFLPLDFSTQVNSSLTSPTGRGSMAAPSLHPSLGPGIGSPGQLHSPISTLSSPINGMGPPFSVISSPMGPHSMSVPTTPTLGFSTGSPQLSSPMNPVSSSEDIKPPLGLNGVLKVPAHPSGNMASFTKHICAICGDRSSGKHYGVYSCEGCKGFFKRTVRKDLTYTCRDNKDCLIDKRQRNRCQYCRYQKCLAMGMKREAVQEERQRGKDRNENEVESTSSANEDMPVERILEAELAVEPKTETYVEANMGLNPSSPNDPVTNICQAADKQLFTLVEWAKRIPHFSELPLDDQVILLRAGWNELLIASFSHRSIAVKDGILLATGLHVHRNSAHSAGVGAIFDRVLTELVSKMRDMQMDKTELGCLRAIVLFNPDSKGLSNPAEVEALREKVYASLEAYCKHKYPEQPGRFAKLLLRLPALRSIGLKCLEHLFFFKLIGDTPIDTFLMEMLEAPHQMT

For the compound `Cc1ccc(N)cc1C`, the call in experiment [1], in experiment [2], in experiment [5], in experiment [7] and in experiment [16] was inactive. Further, the Potency result in experiment [3], in [4], in experiment [6], in experiment [8], in [9] and in [10] was “inactive” each time. Also, the Potency entry in experiment [11], in experiment [12], in experiment [13], in experiment [14] and in [15] was “inactive” each time. Further, the max response in experiment [17] is -2%; in experiment [19], -7.17%. In addition, the activation in experiment [18] was -1.62%.

For the compound `C=CCCl`, the compound was classed as inactive in experiment [1], in experiment [2], in experiment [5], in [7] and in [16]. For the same compound, the Potency entry in experiment [4], in experiment [6], in experiment [8], in experiment [20], in experiment [9] and in experiment [10] was “inactive” each time. In addition, the Potency result in experiment [11], in [12], in experiment [14] and in experiment [15] was “inactive” each time. The activation in [18] is -1.58%. Moreover, in experiment [19], the max response was -2.66%.

For the compound `CC(C#N)CCC#N` (configuration not stated), the call in [1], in experiment [5], in experiment [7] and in experiment [16] was inactive. In addition, the Potency result in experiment [3], in [8], in [20], in [9], in experiment [10] and in experiment [11] was “inactive” throughout. Also, the Potency result in experiment [12], in [14] and in experiment [15] was “inactive” in each case. Besides, in experiment [18], the activation was -0.507%. Besides, in experiment [19], the max response was 0.528%.

`CCCCOC(=O)c1ccccc1N`: the compound was called inactive in experiment [1], in experiment [2], in experiment [5] and in experiment [7]. The Potency entry in [4], in experiment [6], in [8], in experiment [20], in [10] and in experiment [11] was “inactive” throughout. Besides, the Potency entry in experiment [13], in [14] and in [15] was “inactive” each time. Besides, in [17], the max response was 6.01%.

For the compound `OC[P+](CO)(CO)CO`, the Potency entry in [3], in [4], in [6] and in experiment [8] was “inactive” in each case. Moreover, the result in experiment [5] and in experiment [7] was inactive. Besides, the Potency was 25.1 µM (active) in [20]; 25.1 µM (active) in [9]; 31.6 µM (active) in [11]; 12.6 µM (active) in experiment [12]; 25.1 µM (active) in experiment [13]; 15.8 µM (active) in [15]. In experiment [18], the activation is 4.85% and 1.14%. Moreover, in [19], the max response is -17.6% and -11.9%.

Regarding `NC1CCC(CC2CCC(N)CC2)CC1` (configuration not stated), the call in experiment [1], in experiment [2] and in experiment [16] was inactive. The Potency entry in experiment [3], in experiment [4], in experiment [8], in experiment [20], in experiment [9] and in experiment [11] was “inactive” in each case. Further, the Potency entry in experiment [12], in experiment [13], in [14] and in [15] was “inactive” in each case. Besides, in experiment [6], the Potency is 3.98 µM (active). The max response in experiment [17] was -0.208% and 1.62%; in [19], -9.14% and 3.44%. Further, in [18], the activation was -3.72% and -4.21%.

For the compound `Oc1ccc(Cl)c(Cl)c1`, the result in experiment [1], in experiment [2] and in experiment [5] was inactive. For the same compound, the Potency entry in [3], in [4], in experiment [6], in [8], in experiment [20] and in experiment [9] was “inactive” throughout. Further, the Potency entry in experiment [11], in [12], in [13] and in [14] was “inactive” in each case. Besides, the results for the max response in experiment [17] and in [19] were -1% and -2.38%, respectively. Besides, the activation in experiment [18] is 2.18%.

For the origin of these results see PubChem BioAssay (NCATS).
